HT1080NT lethal – kills 2HG-producing HT-1080-NT fibrosarcoma cells; HT-1080-NT fibrosarcoma viability, CellTiter-Glo ATP luminescence, 48 h; Potency, µM (titrated, usually from 46.1 µM), for inactives: at the top dose activity, negative = less viability, actives largely listed as cytotoxic; 1.6% of 360,000 active; AID 686970;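 further: NT is the 2HG producing partner of a matched IDH1 knockdown line; potency means the concentration at half of the fitted maximal effect; 0% = DMSO-treated cells and -100% = media-only wells without cells; nearly all actives have a fitted effect of over 55% in size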
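Viability of the 2HG-overproducing fibrosarcoma line after 48 hours of compound exposure at 37 degrees C was determined by luminescence with CellTiter-Glo, and concentration-effect curves were then fitted and categorized.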
HT1080 IDH1KD tx – HT-1080 IDH1 knockdown cell toxicity (counter line); HT-1080 IDH1 knockdown viability, ATP luminescence, 48 h; 2% of 360,000 active; Potency, µM (top dose mostly 46.1 µM), without a hit: at the highest dose activity, negative = toxicity, most hits filed as cytotoxic;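 further: potency means the concentration at half of the fitted maximal effect; 0% = DMSO wells and -100% = cell-free medium wells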
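Assay cells: HT-1080 with IDH1 knockdown, 750 per well, RPMI/5% FBS. Exposure: 48 h at 37 °C following 2 h pre-incubation. Read: CellTiter-Glo luminescence; fitted concentration-response, curve class assigned.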
ELG1 repair inh – ELG1-dependent DNA repair inhibition; HEK293T ELG1-luciferase reporter, luminescence, 16 h; DNA damage induced by 5-fluorouridine; Potency, µM (series often up to 46.1 µM), inactives show at the top dose activity change, negative = inhibition, hits mostly inhibitors; 2.3% of 330,000 active; AID 504467; further: potency means the concentration at half of the fitted maximal effect; nearly all actives have a fitted effect of over 55% in size
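5-Fluorouridine DNA damage + compound/DMSO, 2,000 cells/well, 16 h, 37 °C/5% CO2. ONE-Glo, 30 min RT, luminescence. Readout = decrease in reporter signal.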
TDP1 cell CPT – DT40-hTDP1 cell growth loss with CPT; 12% of 420,000 active; AID 686979; Potency, µM (titrated, usually from 46.2 µM), for inactives: at the highest dose activity change, negative = growth inhibition, usual class: inhibitors; chicken DT40 Tdp1-/-;hTDP1 cells + 20 nM CPT, ATP luminescence, 48 h; further: potency means the concentration at half of the fitted maximal effect; nearly all actives have a fitted effect of over 55% in size
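Cell growth measured by CellTiter-Glo luminescence after a minimum 48 h, 37 C compound exposure with 20 nM CPT in Tdp1-knockout DT40 cells stably expressing hTDP1, seeded 400/well; qHTS titration format.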
DT40 TDP1 no CPT – qHTS for Inhibitors of human tyrosyl-DNA phosphodiesterase 1 (TDP1): qHTS in cells in absence of CPT; AID 686978, 2013; 15% of 420,000 active; DT40 Tdp1-/- hTDP1 cells, no CPT, ATP luminescence, 48 h; Potency, µM (doses to about 46.2 µM), without a hit: at the highest dose activity change, negative = growth inhibition, actives largely listed as inhibitors; further: potency means the concentration at half of the fitted maximal effect; nearly all actives have a fitted effect of over 55% in size
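Compound effects on proliferation are scored in DT40 Tdp1-/-;hTDP1 cells in the absence of CPT. ATP levels (CellTiter-Glo luminescence) are recorded after a ≥48 hr, 37 °C incubation.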
IL-1B inflam inh – blocks inflammasome-driven IL-1 beta release; activity change, % at 57.5 µM; AID 743279; 4.7% of 360,000 active; THP-1 LPS/ATP IL-1B secretion, AlphaLISA, 16 h; active compounds read low; in the data active means activity change below about -50%; inconclusive means mostly about -30% to -49%
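THP-1 cells pretreated 1 hr with compounds (up to 57.5 uM final), then stimulated with LPS (250 ng/mL final) plus ATP (1.25 mM final); secreted IL-1B measured by AlphaLISA after 16 hr, decreased signal indicating inhibition.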
Active calls of the source: *; ? = inconclusive; nt = not tested or not shown. Hits are enriched below; roughly 19% of the tested compounds scored in any of these assays. Unless noted, the call rests on the fitted dose curve; in most records, active means well fitted curve in the direction sought with a large enough effect; inconclusive means small, poorly fitted or top-dose-only effect, or another doubt; inactive means no such curve, though single readings can be large; an effect the other way counts as inactive or inconclusive. Unless noted, on the % scale 0 is the no-effect control and ±100 the full control effect.

SMILES	HT1080NT lethal	HT1080 IDH1KD tx	ELG1 repair inh	TDP1 cell CPT	DT40 TDP1 no CPT	IL-1B inflam inh
CC1c2[nH]c3ccccc3c2CCN1C(=O)Nc1ccccc1 (centres undefined)	?	?	?	23µM*	23µM*	-12
Fc1ccccc1N1CCN(C2CCN(Cc3c[nH]c4ccccc34)CC2)CC1	7%	-6%	3%	16µM*	?	4
Fc1cccc(Cl)c1Cn1nnc2c(NCc3ccncc3)ncnc21	?	?	?	23µM*	?	18
CCOC(=O)c1c(C)n(-c2ccccc2)c2ccc(OC(=O)c3ccccc3Cl)cc12	nt	nt	nt	?	16µM*	nt
COc1ccc(N2CCN(C(c3cccs3)C(C)NC(=O)C(=O)N3CCCCC3)CC2)cc1 (centres undefined)	0%	-2%	3%	-14%	-4%	5
COc1ccc(C(=O)CN2CCN(c3cc(C)nc4ccccc34)CC2)cc1	-3%	-1%	8.2µM*	26µM*	29µM*	0
NC(N)=NN=C1c2ccccc2-c2ccccc21	-18%	-14%	5%	27%	?	-64*
COc1ccc(C(=O)N2CCC[C@@]3(CCN(Cc4nccs4)C3)C2)cc1	nt	nt	nt	-29%	-14%	nt
COC(=O)C1=C(C)NC(=O)NC1c1ccc(-c2ccc(Cl)cc2)o1 (centres undefined)	-3%	-25%	?	-28%	?	0
COC(=O)C1=C(C)NC(C)=C(C(=O)OC)C1C(=O)OCC(=O)N1CCCCC1C (centres undefined)	-3%	-5%	6%	1%	3%	4
C/C(=N\NC(=O)CSc1ncccn1)c1ccc2c(c1)OCCO2	17%	?	20%	-5%	-22%	-14
Cc1nn(CC(C)C(=O)N2CCN(S(=O)(=O)c3ccc(Cl)cc3)CC2)c(C)c1C (centres undefined)	2%	6%	-7%	10%	-6%	26
COc1ccc(-c2nsc3c(N4CCN(S(=O)(=O)c5ccccc5F)CC4)ncnc23)cc1	-2%	10%	26%	-22%	-16%	-6
Cc1ccc(-n2c(=O)c3c4c(sc3n(Cc3ccccc3C)c2=O)CCC4)cc1C	nt	nt	nt	-18%	-11%	nt
COc1cccc(C(=O)Nc2cccc(-c3ccc4nncn4n3)c2)c1OC	-2%	-3%	?	?	?	23
COc1ccc(-c2nn(CC(=O)NCc3ccccc3)c3c2cnc2ccc(F)cc23)cc1	nt	nt	nt	-19%	3%	nt
CCOc1ccc(NC(=O)C2CCC(CNS(=O)(=O)c3ccc(Br)s3)CC2)cc1 (centres undefined)	nt	nt	nt	-21%	?	nt
COC(=O)c1ccc(C23CC4(C2)[C@H](CN(Cc2ccc(-c5ccccc5)cc2)[C@@H]4c2ccccc2)C3c2ccc(C(F)(F)F)cc2)cc1 (some centres undefined)	12%	8%	2%	?	?	0
CCc1cc2c(=O)c(-c3ccc4c(c3)OCCO4)c(C)oc2cc1OS(C)(=O)=O	-28%	?	23µM*	?	26µM*	-27
CCc1nc2ccccc2nc1N1CCN(S(=O)(=O)c2ccc(Cl)cc2)CC1	12%	18%	-21%	-5%	?	-6
Cc1cc2c(cc1C)N[C@]1(C[C@H]3CCCC(=O)N4CC[C@@H](C1)[C@@H]34)C(=NC1CCCCC1)N2	nt	nt	nt	-29%	-25%	nt
Cn1c(O)c(N=NC(=O)c2ccco2)c2ccccc21	-5%	-13%	?	0%	15µM*	-24
O=C(Nc1ccsc1C(=O)N1CCCC1)c1ccccc1	9%	0%	-4%	16µM*	21µM*	-7
COC(=O)CC1Oc2ccccc2-n2cc(-c3ccc(C)cc3)nc21 (centres undefined)	nt	nt	nt	5.8µM*	3.3µM*	nt
Cc1ccccc1C(=O)Nc1ccc(C(=O)N/N=C/c2ccncc2)cc1	-12%	-6%	?	2%	-30%	12
SMILES	HT1080NT lethal	HT1080 IDH1KD tx	ELG1 repair inh	TDP1 cell CPT	DT40 TDP1 no CPT	IL-1B inflam inh
O=C1c2ccccc2C(=O)N1CCCCSc1nc2ccccc2c(=O)n1CCCN1CCOCC1	-18%	-17%	21µM*	?	?	?
Cc1ccc(NC(=O)CSc2nnc(C3CC3)n2C)cc1S(=O)(=O)N1CCCCC1	3%	-1%	-20%	-6%	-6%	24
Nc1nc2n(n1)C(c1cccs1)CC(c1ccc(F)cc1)N2 (centres undefined)	2%	4%	2%	-11%	2%	-8
CCCCCC(=O)N1C[C@@H](O)[C@H](n2cc(COC(=O)c3ccccc3)nn2)C[C@@H]1c1ccc(C)cc1	-9%	-5%	nt	-3%	5%	-17
COC(=O)[C@]1(Cc2ccccc2)N[C@H](CN(C)C(=O)Nc2ccccc2)[C@@H]2C(=O)N(Cc3ccccc3)C(=O)[C@@H]21	-18%	-9%	-8%	?	?	-4
CN(C)Cc1csc(Nc2ccc(C(F)(F)F)cn2)n1	?	-30%	nt	26µM*	-84%	-4
COc1cc(/C=C2\CC/C(=C\c3ccc(OCCO)c(OC)c3)C2=O)ccc1OCCO	-25%	-13%	?	?	23µM*	-77*
COc1cccc(CNC(=O)[C@@H]2CCCN2C(=O)[C@@H]2CCCN2C(=O)c2cccc3ccccc23)c1	3%	-1%	nt	?	?	0
O=C1C=CC(=O)N1c1ccc(Nc2ccccc2)cc1	-18%	-10%	nt	5.8µM*	5.8µM*	-30
CCc1ccccc1NC(=O)C(=O)NCC(c1cccnc1)N1CCN(c2ccccc2F)CC1 (centres undefined)	nt	nt	nt	?	15µM*	nt
CC(=O)NC(c1ccccc1)c1nc(-c2cc3ccccc3o2)cs1 (centres undefined)	?	-17%	nt	23µM*	?	12
O=C(COC(=O)c1ccc[nH]c1=O)NC1CCCc2ccccc21 (centres undefined)	-1%	5%	-10%	-2%	-2%	9
O=S(=O)(c1c(F)cccc1F)N1CCCC2CCCCC21 (centres undefined)	0%	1%	2%	?	21µM*	12
CC(C)(C)OC(=O)C[C@H]1C/C=C\C[C@H](CC(=O)N(CCO)Cc2ccccc2)C(=O)N[C@@H](Cc2ccccc2)COC1=O	-1%	0%	-3%	16µM*	?	-20
COc1ccc(NC(=O)N(C)[C@H]2C[C@H]3c4[nH]c5ccc(-c6ccc7c(c6)OCO7)cc5c4CCN3C[C@H]2[C@H](C)O)cc1	23µM*	23µM*	nt	8.2µM*	10µM*	-12
c1nc(N2CCN(Cc3ccc4c(c3)OCO4)CC2)c2[nH]cnc2n1	0%	-4%	?	?	?	9

Bioassay records deposited in PubChem by National Center for Advancing Translational Sciences (NCATS).
